Assay outcomes (PubChem)
IL-1B inflam inh – inflammasome signaling inhibition, IL-1 beta readout. THP-1 LPS/ATP IL-1B secretion, AlphaLISA, 16 h; active compounds read low. activity change, % at 57.5 µM. 4.7% of 360,000 active; in the data active means activity change below about -50%; inconclusive means mostly about -30% to -49%
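Secreted IL-1B measured by AlphaLISA bead assay after 16 h compound exposure of THP-1 cells; compounds (final up to 57.5 uM) added 1 h before LPS (250 ng/mL) and ATP (1.25 mM) stimulation; lower signal means less secretion.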
DT40 TDP1 CPT – growth inhibition of DT40 Tdp1-/-;hTDP1 cells with camptothecin (screen for TDP1 inhibitors); Potency, µM (highest dose often 46.2 µM), actives largely listed as inhibitors; AID 686979; 12% of 420,000 active; chicken DT40 Tdp1-/-;hTDP1 cells + 20 nM CPT, ATP luminescence, 48 h; further: nearly all actives have a fitted effect of over 55% in size
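Cell growth measured by CellTiter-Glo luminescence after a minimum 48 h, 37 C compound exposure with 20 nM CPT in Tdp1-knockout DT40 cells stably expressing hTDP1, seeded 400/well; qHTS titration format.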
ASM inhibitor – inhibitors of human secretory acid sphingomyelinase | placental ASM, HMU-PC fluorogenic substrate, 60 min | Potency, µM (doses to about 57.5 µM), hits mostly inhibitors | 0.006% of 340,000 active | AID 504937 | P17405
Target sequence (P17405 47-631 limits assumed): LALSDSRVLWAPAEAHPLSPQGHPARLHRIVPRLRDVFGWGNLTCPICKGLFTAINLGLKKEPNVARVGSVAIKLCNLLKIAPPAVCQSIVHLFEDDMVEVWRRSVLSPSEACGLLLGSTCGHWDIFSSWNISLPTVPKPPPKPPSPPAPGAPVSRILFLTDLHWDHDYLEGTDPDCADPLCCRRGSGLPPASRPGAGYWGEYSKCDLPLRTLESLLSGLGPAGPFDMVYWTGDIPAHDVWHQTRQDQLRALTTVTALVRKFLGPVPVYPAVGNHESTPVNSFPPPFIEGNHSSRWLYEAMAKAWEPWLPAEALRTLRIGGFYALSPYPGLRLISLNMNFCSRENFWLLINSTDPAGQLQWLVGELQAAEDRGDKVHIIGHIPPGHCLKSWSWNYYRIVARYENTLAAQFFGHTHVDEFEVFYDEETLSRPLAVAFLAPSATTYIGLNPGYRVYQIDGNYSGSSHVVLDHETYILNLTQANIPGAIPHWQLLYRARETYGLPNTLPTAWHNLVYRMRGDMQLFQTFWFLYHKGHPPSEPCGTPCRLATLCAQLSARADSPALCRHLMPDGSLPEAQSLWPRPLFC
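Steps: dispense placental human ASM, pin compound, wait 10 min at room temperature, add HMU-PC0 substrate at 9 uM final, incubate 60 min at 37 °C, add stop solution raising pH to 10, read fluorescence.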
TGFb inhibitor – TGF-b pathway inhibition | HepG2 CAGA-GFP TGF-b/SMAD3 reporter, GFP fluorescence, 18 h; TGF-beta stimulated, 500 pg/mL final | Potency, µM (highest dose often 46.1 µM), usual class: inhibitors | 1.2% of 410,000 active; further: nearly all actives have a fitted effect of over 65% in size
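HEPG2 CAGA-GFP reporter cells (1000/well, DMEM with 1% FBS) received compounds, then recombinant TGF-beta at 500 pg/mL final for 18 hours at 37 degrees C. Per-cell GFP summed per well was normalised to unstimulated and stimulated DMSO controls before curve fitting.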
TDP1 cell noCPT – qHTS for Inhibitors of human tyrosyl-DNA phosphodiesterase 1 (TDP1): qHTS in cells in absence of CPT; 15% of 420,000 active; AID 686978, 2013; DT40 Tdp1-/- hTDP1 cells, no CPT, ATP luminescence, 48 h; Potency, µM (top dose mostly 46.2 µM), hits mostly inhibitors; further: nearly all actives have a fitted effect of over 55% in size
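No-CPT arm: Tdp1-/-;hTDP1 DT40 cells (400/well) plus compounds, incubated ≥48 hr at 37 °C. Readout CellTiter-Glo luminescence.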
HepG2 viability – kills HepG2 cells in TGF-b inhibitor counter-screen | HepG2 CAGA-GFP viability, ATP luminescence, 18 h | Potency, µM (highest dose often 46.1 µM), hits mostly cytotoxic | 0.76% of 410,000 active | AID 588856
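HepG2 CAGA-GFP cells (1000/well, DMEM with 1% FBS) received compound, then TGF-beta at 500 pg/mL final, and were incubated 18 hours at 37 degrees C. Viability was read by CellTiter-Glo luminescence. Media-only wells were set as complete cell-killing and DMSO as no toxicity.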
A number is an active result; . = inactive; ? = inconclusive; / = not tested or not shown. Sampled rows, rich in hits. Any-hit rate of the full collection: about 19%. Unless noted, the call rests on the fitted dose curve; in most records, active means well fitted curve in the direction sought with a large enough effect; inconclusive means small, poorly fitted or top-dose-only effect, or another doubt; inactive means no such curve, though single readings can be large; an effect the other way counts as inactive or inconclusive.

SMILES	IL-1B inflam inh	DT40 TDP1 CPT	ASM inhibitor	TGFb inhibitor	TDP1 cell noCPT	HepG2 viability
CC(C)N1CCC1(C)C(=O)Nc1cccc2ccccc12 (stereo unspecified)	.	?	/	.	?	.
CCCN(CC(=O)Nc1ccc(C)cc1Br)CC(=O)Nc1ccc(F)c(F)c1F	.	?	.	?	18µM	.
COc1ccccc1CNc1cc(-c2c(C)noc2C)ncn1	/	.	/	/	.	/
O=C(N/N=C/c1ccnc2ccccc12)c1ccccc1O	.	3.26µM	.	?	11.6µM	.
COc1ccc(C(=O)Nn2c(CC(C)C)nc3cc(Cl)ccc3c2=O)c(OC)c1	.	?	.	?	21µM	.
CC(C)(C)OC(=O)NCCCCCc1cn(CC(=O)NCCCCCCCCCCC(=O)N2CCN(C(=O)OC(C)(C)C)CC2)nn1	.	5.8µM	.	.	6.51µM	.
O=C1CC(SC(=NCc2ccc3c(c2)OCO3)Nc2ccccc2)C(=O)N1c1ccccc1 (stereo unspecified)	.	?	.	.	?	.
O=C1COc2ccc(C(=O)CCl)cc2N1	-90	5.8µM	.	?	1.6µM	.
COc1ccc(NS(=O)(=O)c2ccc(NC(=S)NC(=O)C(C)C)cc2)cc1	.	18.4µM	.	.	16.4µM	.
N/C(=N\OC(=O)c1ccc(Cl)cc1)c1ccccn1	.	.	.	.	.	.
O=C(NCC1(c2ccccc2)CCCC1)c1ccc(Br)o1	.	?	.	.	23µM	.
CCOC(=O)c1ccc(S(=O)(=O)N2CCC(C(=O)NCC3COc4ccccc4O3)CC2)cc1 (stereo unspecified)	.	20.6µM	/	.	23.1µM	.
O=C(NCC1CCCO1)c1ccc(NC(=O)c2cccc(Cl)c2)cc1 (stereo unspecified)	.	.	.	.	.	.
Cc1c(C(=O)NCc2ccc(Cl)c(Cl)c2)sc(=O)n1Cc1ccccc1F	.	?	/	?	?	.
Cc1nn(-c2ccccc2)c(OC(=O)C(C)(C)C)c1Sc1ccccc1	/	.	/	.	.	.
CCOc1ncccc1C(=O)Nc1ccc2c(c1)OCCCO2	.	?	/	.	?	.
Cn1cccc1CNC(=S)Nc1cc(F)cc(F)c1	.	.	.	.	.	.
Cc1cccc(OCC(=O)OCC(=O)NCC2CCCO2)c1C (stereo unspecified)	.	.	.	.	.	.
Cc1cc(C)cc(Nc2ncnc3nc[nH]c23)c1	.	?	.	.	.	.
CN(CC(=O)Nc1ccc(N2CCOCC2)cc1)Cc1c(O)ccc2ccccc12	.	.	.	.	.	.
CCOc1cccc(-c2cc(C(=O)N3N=C(C)CC3(O)C(F)F)c3ccccc3n2)c1 (stereo unspecified)	-64	.	.	.	?	.
CC(C)CNC(=O)c1c(-c2ccccc2)c(-c2ccccc2)nn(C)c1=O	/	?	/	.	?	.
COCCNC(=O)CCc1c(C)nc2c(c(C)nn2-c2ccc(C)c(C)c2)c1C	.	?	.	.	16.4µM	.
CCCCNc1oc(-c2ccc(COc3ccccc3C)o2)nc1C#N	/	?	/	.	?	.
Cc1ccc(NC(=S)Nc2cccc3ccccc23)cc1	.	.	.	.	.	.
SMILES	IL-1B inflam inh	DT40 TDP1 CPT	ASM inhibitor	TGFb inhibitor	TDP1 cell noCPT	HepG2 viability
Cc1cccc(NC(=O)CSc2nc3ccc(NC(=O)COc4ccccc4C)cc3s2)c1	/	15µM	/	?	16µM	.
CCN(CC)CC#CC(OC)(c1ccccc1)c1ccccc1	.	?	.	?	?	.
CCNC1=C(Cl)C(=O)c2ccccc2C1=O	.	18.4µM	.	?	23.1µM	12.6µM
O=C(c1ccccc1)c1ccc[nH]1	.	.	.	.	.	.
Cc1ccc(C(=O)NCC2(c3ccccc3)CCCC2)cc1	.	12µM	.	.	12µM	.
CN(C[C@@H](CC1CCCCC1)N(C[C@H](Cc1ccccc1)N(CCc1ccccc1)N=O)N=O)N=O	.	23µM	.	.	?	.
CCCc1ccc(-c2cc(C(=O)N3CCN(c4ccccn4)CC3)c3ccccc3n2)cc1	.	?	.	?	18.4µM	.
Cc1ccc(NC(=O)c2c(C)cc(C)nc2SCC(=O)Nc2ccc(Br)cc2)cc1	/	?	/	?	?	.
O/C(=C\c1ccc2ccccc2n1)c1ccc(O)cc1O	.	.	.	.	.	.
COc1ccccc1NC(=O)c1cc2c(CO)cnc(C)c2oc1=Nc1cccc(C(N)=O)c1	.	5.2µM	.	.	1.8µM	.
O=C(Nc1nnc(S(=O)(=O)N2CCCc3ccccc32)s1)c1ccc(Cl)cc1	/	?	/	?	18µM	.
COc1ccc(CCNC(=O)c2cc(=O)c3cc(C)ccc3o2)cc1OC	.	?	.	.	20.6µM	.
CC1(C)OC1(C#N)c1ccccc1 (stereo unspecified)	.	.	.	.	.	.
CCCc1cc(-c2n[nH]c(C(=O)OCC)c2-c2cscn2)c(O)cc1O	.	?	.	?	15µM	.
C=CCSc1nc(-c2ccc(OC)cc2)c(C#N)c(=O)n1CC=C	-102	16µM	.	?	26µM	.
CCOC(=O)C1=CC[C@H]2c3c(c4ccccc4n3C)C[C@H]1N2C	.	29.1µM	.	?	?	.
CCOC(=O)C1=CN(Cc2cccc(F)c2)S(=O)(=O)N(C)C1c1ccc(F)c(Cl)c1 (stereo unspecified)	.	?	.	.	16µM	.
COc1cc(=O)n2c(c1C(=O)N(C)Cc1nonc1C)CCN(C(=O)c1cccc(C)c1C)CC2	/	.	/	/	.	/
O=C(O)c1cccnc1C(=O)c1ccccc1	.	.	.	.	.	.
CCN(C(=O)CCc1nc(-c2ccccc2F)no1)c1cc(OC)ccc1OC	.	23.1µM	.	.	?	.
O=C(O)CCCCCN1C(=O)C(O)=C(C(=O)/C=C/c2ccccc2)C1c1cccc([N+](=O)[O-])c1 (stereo unspecified)	.	.	.	.	.	.
CC(=O)Nc1nc2ccccc2n1Cc1ccccc1Cl	-56	21µM	.	?	8.2µM	.
